Assay results taken from paper PMC12136788.
Changes are numbered by the printed parent chain. Over roughly 5,800 sequences, “enrichment r” has its median near 0.68; the highest 2% begin near 11. Shown is part of a subset that was picked to be rich in the highest values.

B1: chr7:158693335:158693439:-|CDS|ENSG00000146918|unk|total|mutant (ssRNA)
RNA: GGGAGUUCUACAGUCCGACGAUCAAGGAAACAGAAAGAAGAAUUAUGGCAAAGGCUGAAGAAUUUAUUGACAGAUGUGUUGUCCGAAAGCCCAGUGGAUGGGUGGCAGGCCGUGGAAGCCCAGGGUGAAGACAAUAUGGAAACCAACAGAGGAUUGAGCAUCA
B2: chr2:165880514:165880799:-|CDS|ENSG00000123607|control|control|control (ssRNA)
RNA: GGGAGUUCUACAGUCCGACGAUCGAUGGCAUGGAAAUAUAGCAAUCGGACAAAUCCGGCAGUAGGUGAGUUUGGCAAUCACCUAGAUUUUUCACAGAAAAAUUAUGUUGUAUUUAUUAAUUUUCAUUUAAAUGCAUUUGAUUUCAACAGAGGAUUGAGCAUCA
B3: ENSG00000136451:be:win_1351|CDS|ENSG00000136451|bound_else_gene|NA|bound_elsewhere_windowed (ssRNA)
RNA: GGGAGUUCUACAGUCCGACGAUCCCAUUAUCCAUGACCUCUCCUUUAACACUCACUACCCCAGUCAACCUCCCCACCCCCGUCACUGCCCCAGUGAAUAUAGCACACCCUGUCACCAUCACAUCUCCAAUGAAUCUACCCACACAACAGAGGAUUGAGCAUCA
B4: chr3:58425360:58425463:+|3pUTR|ENSG00000168297|unk|FALSE|unique (ssRNA)
RNA: GGGAGUUCUACAGUCCGACGAUCAGACAGCUCCUAGAAACAUUCCUCUUACAGUUCAUUUCUCUAAAGCAUUUUCUGAUUCUUAGAUAACUCCAAUUUUUGCUACCUUUAUCUUAGACAUUAACACUAUAGCCCAAAGCAUAGCAACAGAGGAUUGAGCAUCA
B5: chr7:158734047:158734148:-|3pUTR|ENSG00000117868|msi1_unk|FALSE|overlapping (ssRNA)
RNA: GGGAGUUCUACAGUCCGACGAUCCUACCCGGAACACACCCUCUCACAGACGUACCAAUGUUAUUUUUAUAAUUUCAUGGAUUUAGUUAUACAUACCUUAAUAGUUUUAUAAAAUUGUUGACAUUUCAGGCAAAUUUGGCCAAUCAACAGAGGAUUGAGCAUCA
B6: chr12:107752058:107752159:-|CDS|ENSG00000110851|unk|FALSE|unique (ssRNA)
RNA: GGGAGUUCUACAGUCCGACGAUCUAACUCUAUAAAUGUUGAUGGUAAUACAGCAUUAUCUAUCACCAAUAACCCUUCAGCACUAGAUCCCUAUCAGUCCAAUGGAAAUGUUGGAUUAGAACCAGGCAUUGUUUCAAUAGACUCCAACAGAGGAUUGAGCAUCA
B7: chr19:38730201:38730298:+|3pUTR|ENSG00000130402|msi1_unk|FALSE|overlapping (ssRNA)
RNA: GGGAGUUCUACAGUCCGACGAUCCAGAGAAUUACUAUUUACUUUAUUAACUUACGGAUUUAUUAUAUAAAUAUAUAUUCACCUAGCAACAUAUCUCUGCCGUCUCUCCUGCUCUCAUAAUGAAGACAUAGCCGAUUCUCUGCCCAACAGAGGAUUGAGCAUCA
B8: chr14:75059847:75060235:-|three_prime_utr|ENSG00000119640|control|control|control (ssRNA)
RNA: GGGAGUUCUACAGUCCGACGAUCAACCACAUUAAAAAAAUAAAAAGGAUAACUGGAAAAUCCCAAAAUAUUUGGAAACCAUAUAGCACACUUACUUCUAAAAUUGUGGUAGAAUACAUAUAACAUAGAAAUUAUUGUUCUAACCAACAGAGGAUUGAGCAUCA
B9: chr1:93180074:93180188:-|CDS|ENSG00000117500|unk|total|mutant (ssRNA)
RNA: GGGAGUUCUACAGUCCGACGAUCCUGGCCGCUCUGCCUCCGGUGCUGCUGCCUGGGGCGGCCGGCUUCACACCUUCCCUCGACCGCGACUUCACCUUUACCCUUCCCGCCGGCCAGAAGGAGUGCUUCUACCAGCCCAUGCCCCAACAGAGGAUUGAGCAUCA
B10: chr11:11963431:11963477:-|3pUTR|ENSG00000050165|msi1_unk|FALSE|overlapping (ssRNA)
RNA: GGGAGUUCUACAGUCCGACGAUCUUGACACUGUCCCUCUUUGGCAGUUGCAUUAGUAACUUUGAAAGGUAUAUGACUGAGCGUAGCAUACAGGUUAACCUGCAGAAACAGUACUUAGGUAAUUGUAGGGCGAGGAUUAUAAAUCAACAGAGGAUUGAGCAUCA
B11: chr8:47773456:47773635:-|3pUTR|ENSG00000253729|msi1_unk|FALSE|overlapping (ssRNA)
RNA: GGGAGUUCUACAGUCCGACGAUCGUUUUUUCCUUUCAUUUUAUUCUCUUCUAGUUUUGACAUUUUAUGAUAGAUUUGCUCUCUAGAAGGAAACGUCUUUAUUUAGGAGGGCAAAAAUUUUGGUCAUAGCAUUCACUUUUGCUACAACAGAGGAUUGAGCAUCA
B12: ENSG00000124766:be:win_2951|3pUTR|ENSG00000124766|bound_else_gene|NA|bound_elsewhere_windowed (ssRNA)
RNA: GGGAGUUCUACAGUCCGACGAUCCUUUAUUCCUUCCUUUUCCUUUUUUUCUUUUUUUUUUCUUUUUUUUUUUUUUUUUUUGGUAGUUGUUGUUACCCACGCCAUUUUACGUCUCCUUCACUGAAGGGCUAGAGUUUUAACUUUCAACAGAGGAUUGAGCAUCA
B13: chr1:965281:965395:+|3pUTR|ENSG00000187961|unk|total|mutant (ssRNA)
RNA: GGGAGUUCUACAGUCCGACGAUCCCAUCCGUUCACGUCUCUGCAUCCAUUCCUUCAUGUCUUUAUUCCGUUGUUUAUUUAUUCCGUUAUUUAUCUUAUUUAUUGAGGGGUGAGGAGUGCCACGGCUGCCCGUUUACACCUUUACAACAGAGGAUUGAGCAUCA
B14: ENSG00000124766:be:win_3001|3pUTR|ENSG00000124766|bound_else_gene|NA|bound_elsewhere_windowed (ssRNA)
RNA: GGGAGUUCUACAGUCCGACGAUCUUUUUUUGGUAGUUGUUGUUACCCACGCCAUUUUACGUCUCCUUCACUGAAGGGCUAGAGUUUUAACUUUUAAUUUUUUAUAUUUAAAUGUAGACUUUUGACACUUUUAAAAAACAAAAACAACAGAGGAUUGAGCAUCA
B15: chr1:965281:965395:+|3pUTR|ENSG00000187961|unk|FALSE|unique (ssRNA)
RNA: B13 RNA with C67U, C68A, C83U, C84A
B16: chr11:130144177:130144243:+|3pUTR|ENSG00000084234|msi1_unk|total|mutant (ssRNA)
RNA: GGGAGUUCUACAGUCCGACGAUCAUGAGGGUGUCCGCUGCUGCUUUCCUUCGGAAUCCAGUGCUUCCACAGAGAUCCGCCUGCCGCUUAUAUUUGACAUUCUUCACUGUCUGUUGUUUACCUACCGCCGCUUUUUACCGUUCACAACAGAGGAUUGAGCAUCA
B17: chr2:73730642:73730743:-|CDS|ENSG00000144034|unk|FALSE|unique (ssRNA)
RNA: GGGAGUUCUACAGUCCGACGAUCUUCAGACGUAGGAAACAAUGGUUAAUGAUCUUGUGUUUUUUUUUUCAUUUUUUUUCUCUUAGAUUUCAGAGGCUUUGAAAAAAUUUGGUAUCUCAGCAAAUGACACUUCAAUUCUAAUUGCAACAGAGGAUUGAGCAUCA
B18: chr1:17407970:17408071:-|3pUTR|ENSG00000179051|msi1|FALSE|unique (ssRNA)
RNA: GGGAGUUCUACAGUCCGACGAUCGGGUACCGUUCUGCUGACCCAGCUCCCUUUAGUCACGUUUGCUUGGCUCUGGUACCAAAUAGUUGGGAUUACCGAAGAGUCCCCUUCCUUGCGUGUCAGCACGGAUGCUGUGACUGCCACCAACAGAGGAUUGAGCAUCA
B19: chr21:34788506:34788607:-|3pUTR|ENSG00000159216|msi1|FALSE|unique (ssRNA)
RNA: GGGAGUUCUACAGUCCGACGAUCUUGUUAAUGCCUAUAACUUUUUUUCAAUUUUUUUGUGUGUGUUUCUAAGGACUUUUUCUUAGGUUUGCUAAAUACUGUAGGGAAAAAAAUGCUUCUUUCUACUUUGUUUAUUUUAGACUUCAACAGAGGAUUGAGCAUCA
B20: chr15:34978960:34979061:-|3pUTR|ENSG00000198146|msi1|FALSE|unique (ssRNA)
RNA: GGGAGUUCUACAGUCCGACGAUCGCCCUCUGUAUCCAUGUACUCUGCAUCUGUGGAUUAAACCAAUUGCAGAUCAAAAAUAUUAGAAAAAAUAAAAAUAAUACAAAUAAAAAUACAGUAUAACAGUUAUUUAAAUAGCAUUUACAACAGAGGAUUGAGCAUCA
B21: chr10:62095068:62095169:+|3pUTR|ENSG00000150347|msi1|FALSE|unique (ssRNA)
RNA: GGGAGUUCUACAGUCCGACGAUCCCAUUUGCUUCAAUUAAUUAUUUACCUUCCUGUGGAAUAAUAUAUAUAUAUAUAUUUAAUAGAACCAUAGAUAGACUAGUAGAAUUUAGAUUAUAAAUGUGUGAGUGCAGAUUAUCCUGCCAACAGAGGAUUGAGCAUCA
B22: chr9:72354534:72354635:-|3pUTR|ENSG00000107372|msi1|FALSE|unique (ssRNA)
RNA: GGGAGUUCUACAGUCCGACGAUCGUCCUAGUUUUUACUUUUAUUCUUAAAGCAUUCAGUUUUGCUUUCAAUUUUAUGUACCUUAGUUCUGAGUUAGACCUGCAGAUGUGUACAGAUAGUUCAUAUUUAUGUAUUGCACAUAAUCAACAGAGGAUUGAGCAUCA

The binders below were run against T1, UNK ZnF1-6 (called full-length) (human, UniProt Q9C0B0 30-357) (assay: nsRBNS (natural sequence RNA bind-n-seq); RBNS binding buffer (assumed for nsRBNS): 25 mM Tris pH 7.5, 150 mM KCl, 3 mM MgCl2, 0.01% Triton X-100, 500 ug/ml BSA, 20 U/ml SUPERase-In, 4 C; UNK is unkempt and MSI1 is Musashi-1; names of the RNAs are library labels; protein concentration not given here; high values mean tight binding).
T1 sequence: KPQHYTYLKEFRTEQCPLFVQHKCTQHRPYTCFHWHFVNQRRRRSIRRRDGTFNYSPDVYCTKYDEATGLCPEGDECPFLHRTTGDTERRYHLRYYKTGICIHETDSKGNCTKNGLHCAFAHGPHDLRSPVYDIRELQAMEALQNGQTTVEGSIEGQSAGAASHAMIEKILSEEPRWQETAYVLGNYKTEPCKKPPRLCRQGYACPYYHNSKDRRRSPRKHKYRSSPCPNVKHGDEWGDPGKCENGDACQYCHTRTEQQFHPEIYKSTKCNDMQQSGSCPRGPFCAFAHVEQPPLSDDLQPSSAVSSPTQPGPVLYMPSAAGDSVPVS

In order of falling binding signal:
1. B15  199 enrichment R
2. B22  37.4 enrichment R
3. B12  35.6 enrichment R
4. B5  33.1 enrichment R
5. B20  22.2 enrichment R
6. B7  20.4 enrichment R
7. B21  15.6 enrichment R
8. B13  5.63 enrichment R
9. B11  5.42 enrichment R
10. B14  4.11 enrichment R
11. B4  3.62 enrichment R
12. B19  2.15 enrichment R
13. B8  2.02 enrichment R
14. B18  2 enrichment R
15. B3  1.83 enrichment R
16. B17  1.44 enrichment R
17. B1  1 enrichment R
18. B10  0.884 enrichment R
19. B9  0.868 enrichment R
20. B16  0.644 enrichment R
21. B2  0.541 enrichment R
22. B6  0.391 enrichment R
